Among the data in PubChem BioAssay (Tox21) are Potency values, retold here.

Unmarked numbers belong to inactive results. Results filed as inconclusive are left out. Active and inactive are the calls of the source. Unless noted, calls come from the whole dose curve.

The nature of assay [1]: Nuclear factor erythroid 2-related factor 2/antioxidant responsive element (Nrf2/ARE) small molecule agonists: luciferase reporter gene qHTS assay in human keratinocytes (AID 1919969). Note: nearly all actives have a fitted effect of over 35% in size. Note: potency is the fitted concentration of half-maximal effect.
For assay [2], the target named is Gonadotropin-releasing hormone receptor (Homo sapiens) (UniProt P30968). The assay can be described thus: Human gonadotropin-releasing hormone receptor (GnRHR) small molecule agonists, calcium flux assay in GnRHR-HEK293 cells (AID 1920063). Note: nearly all actives have a fitted effect of over 35% in size. An outline of the steps:
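Intracellular calcium rise is the read-out: engineered human GnRHR HEK293 cells, dye-loaded, are exposed to DMSO-dissolved compounds and fluorescence at Ex/Em 480/540 is tracked for 3 min.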
(A change in cytosolic calcium serves as a functional read-out for many receptors and channels.)

For assay [3], the target named is KiSS-1 receptor (Homo sapiens) (UniProt Q969F8). The assay can be described thus: Human kisspeptin (KISS1R) small molecule agonists, calcium flux assay in KISS1R-HEK293 cells (AID 1920064; active = well fitted activation curve with a large enough effect in the repeat runs). An outline of the steps:
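Concentration-response testing used 15 concentrations in triplicate on human KISS1R-expressing HEK293 cells. Calcium-dependent fluorescence (Ex/Em 480/540) was followed kinetically for 3 min after compound transfer.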

Assay [4] can be described thus: G protein-coupled receptor (GPCR) small molecule agonists, calcium flux assay: HEK293 wild type cell line counter screen (AID 1920065). An outline of the steps:
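Fluorescence intensity signals activation. After overnight (18 h) culture and a 1 h calcium dye load at 37 C, compounds are added by pin tool and the plate read at 480/540 nm for 3 min in 1 s steps.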

Assay [5] is described as follows: p53 small molecule agonists, cell-based qHTS assay with human liver microsomes (AID 1963577). Put shortly: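 In this qHTS, p53 response-element beta-lactamase cells receive test compound together with a microsome/NADPH activating system (0.5 mg/mL final each) and are incubated 16 h at 37 C before LiveBLAzer fluorescence detection.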
On the technique in general: In qHTS, concentration-response curves come from the screen itself.

The nature of assay [6]: p53 small molecule agonists, cell-based qHTS assay with rat liver microsomes (AID 1963578). An outline of the steps:
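Agonist mode in p53RE-bla reporter cells, with compounds co-incubated 16 h at 37 C alongside 0.5 mg/mL rat liver microsomes and 0.5 mg/mL NADPH (final), followed by a 2 h LiveBLAzer detection step.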

Assay [7] in a line: p53 small molecule agonists, cell-based qHTS assay with human liver microsomes: qHTS cell viability counter screen (AID 1963579). Note: nearly all actives have a fitted effect of over 45% in size. Put shortly: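 Metabolically activated exposure: compounds, human liver microsomes and NADPH (0.5 mg/mL final apiece) were added to p53RE-bla cells seeded 5 h earlier, left 16 h at 37 C, and then assessed for viability by CellTiter-Glo luminescence.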

A short description of assay [8]: p53 small molecule agonists, cell-based qHTS assay: qHTS cell viability counter screen (AID 1963581). Note: nearly all actives have a fitted effect of over 45% in size. An outline of the steps: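 Luminescence from CellTiter-Glo, reflecting ATP content, serves as the cytotoxicity measure; it is taken after the 2 h reporter substrate step in HCT-116 p53RE-bla cells dosed for 16 h at 37 C.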
A short description of assay [9]: p53 small molecule agonists, cell-based qHTS assay (AID 1963582; active = well fitted activation curve with a large enough effect in the signal ratio in the repeat runs, not every such curve was filed as active; the % refers to the signal ratio). An outline of the steps:
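After plating, p53RE-bla cells sat 5 h in the incubator; compounds or DMSO vehicle were pinned in; a 16 h incubation at 37 C followed; FRET substrate was added and, 2 h later at RT, fluorescence was measured.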

The target of assay [10] is 5-hydroxytryptamine receptor 2A (Homo sapiens) (UniProt P28223). The assay can be described thus: 5-hydroxytryptamine receptor 2A (HTR2A) small molecule antagonists, cell-based qHTS assay (AID 1963586). Note: nearly all actives have a fitted effect of over 45% in size. Put shortly: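 CHO cells stably expressing human HTR2A were plated for 18 h at 37 C, then loaded with calcium dye for 1 h. Compounds were preincubated 5 min at room temperature before DOI (4 nM solution) was added. Kinetic fluorescence was read for 3 min.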
Sequence of 5-hydroxytryptamine receptor 2A (Homo sapiens) (P28223 whole entry, looked up): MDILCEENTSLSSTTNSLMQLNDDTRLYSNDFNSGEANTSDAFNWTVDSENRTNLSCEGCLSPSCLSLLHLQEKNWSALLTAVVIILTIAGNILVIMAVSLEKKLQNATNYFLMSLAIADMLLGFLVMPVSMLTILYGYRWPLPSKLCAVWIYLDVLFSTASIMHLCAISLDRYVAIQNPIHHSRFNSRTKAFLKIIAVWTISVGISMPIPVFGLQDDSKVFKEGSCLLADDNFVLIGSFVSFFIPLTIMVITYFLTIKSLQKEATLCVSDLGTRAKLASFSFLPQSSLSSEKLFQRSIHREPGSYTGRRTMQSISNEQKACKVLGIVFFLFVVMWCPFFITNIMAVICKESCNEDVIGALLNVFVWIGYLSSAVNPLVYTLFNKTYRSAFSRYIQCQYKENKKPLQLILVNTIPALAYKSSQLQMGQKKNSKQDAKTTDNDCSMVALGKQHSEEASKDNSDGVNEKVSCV

For assay [11], the target named is Muscarinic acetylcholine receptor M1 (Homo sapiens) (UniProt P11229). The assay can be described thus: Cholinergic receptor muscarinic 1 (CHRM1) small molecule antagonists, cell-based qHTS assay (AID 1963588). Note: nearly all actives have a fitted effect of over 40% in size. Put shortly:
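Compounds were tested at 15 concentrations in three independent runs. Dye-loaded CHRM1-CHO cells were exposed 5 min at room temperature before stimulation by acetylcholine added at 50nM. Intracellular calcium was read kinetically on FDSS for 3 min.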

Assay [12] shares this target. The assay can be described thus: Cholinergic receptor muscarinic 1 (CHRM1) small molecule agonists, cell-based qHTS assay (AID 1963589). Note: nearly all actives have a fitted effect of over 35% in size. Put shortly: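 Fluorescent calcium dye reports M1 activation in stably transfected CHO cells. Compounds, 15 concentrations, added after 1 h dye loading at 37 C; kinetic reading at 1 sec intervals.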
Assay [13] is described as follows: cAMP Responsive Elements (CRE) small molecule agonists, cell-based qHTS assay (AID 1963590). An outline of the steps:
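Compound exposure lasted 3 h at 37 C/5% CO2 in CRE-bla HEK 293T cells grown in assay medium with 10% dialyzed FBS and 25 mM HEPES. Reporter signal came from LiveBLAzer B/G FRET substrate, 2 h, room temperature.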

A short description of assay [14]: cAMP Responsive Elements (CRE) small molecule antagonists, cell-based qHTS assay (AID 1963591; active = well fitted inhibition curve with a large enough effect in the signal ratio in the repeat runs, not every such curve was filed as active; the % refers to the signal ratio). Put shortly:
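Stimulation used NKH477 at a final 0.25 uM for 3 h in compound-treated CRE-bla HEK293T cells, seeded 18 h beforehand. Reporter activity was measured with LiveBLAzer B/G FRET substrate after 2 h at room temperature.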

Assay [15] concerns the target Beta-2 adrenergic receptor (Homo sapiens) (UniProt P07550). The experiment in a line: Adrenergic beta2 receptor (ADRB2) small molecule antagonists, cell-based qHTS assay (AID 1963592). Note: series mostly up to about 92 µM; nearly all actives have a fitted effect of over 50% in size. Put shortly: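 Assay format: CHO-ADRB2 cells, 18-20hr seeding at 37C/5% CO2, then compound plus 1nM isoproterenol agonist mix for 0.5hr RT. Homogeneous time-resolved fluorescence cAMP detection after 1hr, expressed as 665/615 nm ratio.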

For assay [16] the target is unchanged. The assay can be described thus: Adrenergic beta2 receptor (ADRB2) small molecule agonists, cell-based qHTS assay (AID 1963593).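 Note: CHO cells stably overexpressing human ADRB2.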 Put shortly: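 CHO cells stably over-expressing ADRB2 were plated overnight at 37C, then dosed with compounds plus a stimulation mix containing 100uM IBMX and 25uM Ro-20-1724 for 0.5hr at room temperature. cAMP was measured by HTRF competition, 1hr.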

Assay [17] concerns the target D(2) dopamine receptor (Homo sapiens) (UniProt P14416). The experiment in a line: Dopamine D2 receptor (DRD2) small molecule agonists, cell-based qHTS assay (AID 1963594). Note: nearly all actives have a fitted effect of over 35% in size. An outline of the steps:
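HEK293 cells stably expressing human DRD2, pre-treated with PDE inhibitor Ro20-1724 (0.1 mM final) and compound 10 min at room temperature, then stimulated with NKH477 (200nM […]) for 30 min. cAMP read by HTRF (665/620 nm).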

Assay [18] has the same target. The experiment in a line: Dopamine D2 receptor (DRD2) small molecule antagonists, cell-based qHTS assay (AID 1963595; active = well fitted inhibition curve with a large enough effect in the signal ratio in the repeat runs, with a control signal flat; the % refers to the signal ratio). Put shortly: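 Antagonist mode in DRD2-HEK293 cells: after compound addition with 0.1 mM Ro20-1724, cells received quinpirole (12 nM) and NKH477 (200 nM) for 30 min at room temperature; HTRF cAMP read after 1 h detection.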
A short description of assay [19]: p53 small molecule agonists, cell-based qHTS assay with rat liver microsomes: qHTS cell viability counter screen (AID 1963580). Note: nearly all actives have a fitted effect of over 45% in size. An outline of the steps: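 Cytotoxicity counter screen: intracellular ATP measured by CellTiter-Glo luminescence in the same wells as the beta-lactamase reporter read, on HCT-116 p53RE-bla cells exposed 16 h at 37 C to compounds with rat liver microsomes and NADPH, each 0.5 mg/mL final.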

For assay [20], the target named is 5-hydroxytryptamine receptor 2A (Homo sapiens) (UniProt P28223). The experiment in a line: 5-hydroxytryptamine receptor 2A (HTR2A) small molecule agonists, cell-based qHTS assay (AID 1963587). Note: nearly all actives have a fitted effect of over 30% in size. Put shortly:
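CHO cells stably expressing human HTR2A, plated 18 h, loaded with calcium dye 1 h at 37 C. Agonist mode: compounds added and intracellular calcium fluorescence recorded kinetically for 2 min at 1 sec intervals.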

Sequence of D(2) dopamine receptor (Homo sapiens) (P14416 whole entry, looked up): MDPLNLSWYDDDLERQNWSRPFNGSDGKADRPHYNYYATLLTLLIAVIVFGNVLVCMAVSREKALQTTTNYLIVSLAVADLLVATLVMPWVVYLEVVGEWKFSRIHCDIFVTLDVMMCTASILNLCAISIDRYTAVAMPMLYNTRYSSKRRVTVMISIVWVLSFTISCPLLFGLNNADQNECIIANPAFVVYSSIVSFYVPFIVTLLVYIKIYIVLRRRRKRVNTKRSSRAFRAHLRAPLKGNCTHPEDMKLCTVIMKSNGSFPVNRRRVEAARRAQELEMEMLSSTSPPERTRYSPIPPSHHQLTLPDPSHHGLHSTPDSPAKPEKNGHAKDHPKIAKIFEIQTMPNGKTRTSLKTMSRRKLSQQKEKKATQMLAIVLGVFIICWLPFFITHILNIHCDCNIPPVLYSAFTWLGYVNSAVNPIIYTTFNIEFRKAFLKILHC
Sequence of Beta-2 adrenergic receptor (Homo sapiens) (P07550 whole entry, looked up): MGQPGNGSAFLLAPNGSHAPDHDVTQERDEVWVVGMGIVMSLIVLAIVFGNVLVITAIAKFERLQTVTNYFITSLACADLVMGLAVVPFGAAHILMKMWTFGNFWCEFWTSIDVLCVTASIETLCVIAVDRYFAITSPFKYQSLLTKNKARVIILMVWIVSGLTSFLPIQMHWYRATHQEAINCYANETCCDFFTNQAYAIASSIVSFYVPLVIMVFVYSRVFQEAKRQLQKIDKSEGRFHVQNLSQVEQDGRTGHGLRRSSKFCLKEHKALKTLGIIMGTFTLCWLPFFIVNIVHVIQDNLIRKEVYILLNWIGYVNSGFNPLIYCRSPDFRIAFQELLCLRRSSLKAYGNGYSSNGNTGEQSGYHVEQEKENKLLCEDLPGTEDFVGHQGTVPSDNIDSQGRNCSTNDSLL
Sequence of KiSS-1 receptor (Homo sapiens) (Q969F8 whole entry, looked up): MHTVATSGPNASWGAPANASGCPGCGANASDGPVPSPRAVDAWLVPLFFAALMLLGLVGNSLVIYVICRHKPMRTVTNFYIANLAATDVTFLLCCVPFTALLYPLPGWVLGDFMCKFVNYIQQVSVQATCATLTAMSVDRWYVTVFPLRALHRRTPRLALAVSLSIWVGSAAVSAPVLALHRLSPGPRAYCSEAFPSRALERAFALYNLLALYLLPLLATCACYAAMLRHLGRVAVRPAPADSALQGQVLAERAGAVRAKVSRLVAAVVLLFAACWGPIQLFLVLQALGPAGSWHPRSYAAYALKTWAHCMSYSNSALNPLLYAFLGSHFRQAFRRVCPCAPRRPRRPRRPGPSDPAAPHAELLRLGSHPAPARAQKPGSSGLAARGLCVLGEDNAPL
Sequence of Gonadotropin-releasing hormone receptor (Homo sapiens) (P30968 whole entry, looked up): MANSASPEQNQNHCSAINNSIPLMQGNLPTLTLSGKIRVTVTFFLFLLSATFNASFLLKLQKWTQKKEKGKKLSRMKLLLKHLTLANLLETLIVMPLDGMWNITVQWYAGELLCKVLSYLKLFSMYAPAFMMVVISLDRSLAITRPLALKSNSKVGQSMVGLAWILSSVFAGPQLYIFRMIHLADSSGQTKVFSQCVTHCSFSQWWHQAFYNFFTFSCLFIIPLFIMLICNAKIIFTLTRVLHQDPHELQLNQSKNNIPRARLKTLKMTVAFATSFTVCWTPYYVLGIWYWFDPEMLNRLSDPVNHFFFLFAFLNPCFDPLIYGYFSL
Sequence of Muscarinic acetylcholine receptor M1 (Homo sapiens) (P11229 whole entry, looked up): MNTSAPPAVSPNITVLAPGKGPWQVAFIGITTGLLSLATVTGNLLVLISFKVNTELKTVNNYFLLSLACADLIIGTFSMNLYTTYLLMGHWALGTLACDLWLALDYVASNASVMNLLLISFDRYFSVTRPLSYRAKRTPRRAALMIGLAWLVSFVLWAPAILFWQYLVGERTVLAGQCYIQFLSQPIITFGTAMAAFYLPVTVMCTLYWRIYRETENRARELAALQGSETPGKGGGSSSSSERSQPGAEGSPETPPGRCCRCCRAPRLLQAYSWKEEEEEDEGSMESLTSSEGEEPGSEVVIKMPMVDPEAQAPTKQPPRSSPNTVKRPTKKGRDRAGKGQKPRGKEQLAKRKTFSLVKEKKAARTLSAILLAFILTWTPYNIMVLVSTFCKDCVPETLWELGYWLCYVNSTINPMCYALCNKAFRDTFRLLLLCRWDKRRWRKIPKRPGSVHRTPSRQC

For the molecule `CNC(=O)c1c(I)c(NC(C)=O)c(I)c(C(=O)O)c1I`, the Potency entry in assay [1], in [2], in assay [3], in assay [4], in [5] and in assay [6] was “inactive” each time. The Potency entry in assay [7], in assay [8], in assay [9], in [10], in [11] and in assay [12] was “inactive” in each case. Further, the Potency result in assay [13], in [14], in assay [15], in assay [16], in assay [17] and in assay [18] was “inactive” throughout.
`Nc1nc(N)nc(-c2ccccc2)n1`: the Potency entry in [1], in assay [2], in assay [3], in assay [4], in assay [7] and in assay [19] was “inactive” throughout. Also, the Potency result in assay [8], in assay [10], in assay [20], in assay [11], in assay [13] and in [14] was “inactive” throughout. The Potency entry in assay [15], in assay [17] and in assay [18] was “inactive” throughout.
As to `C=CCCC(=O)/C=C/C1C(C)=CCCC1(C)C` (configuration not stated), in assay [1], the Potency was 54.5 µM (active). Moreover, the Potency result in [2], in assay [3], in [4], in assay [5], in [6] and in [7] was “inactive” each time. The Potency entry in [19], in assay [8], in [9], in assay [20], in assay [11] and in assay [12] was “inactive” each time. Besides, the Potency result in [13], in assay [14], in assay [15], in assay [16], in assay [17] and in [18] was “inactive” in each case.
As for `COC(OC)C(C)c1ccccc1` (configuration not stated), the Potency result in [1], in assay [2], in assay [3], in assay [4], in assay [5] and in [6] was “inactive” throughout. The Potency result in [7], in assay [19], in assay [8], in assay [9], in assay [10] and in assay [20] was “inactive” in each case. Also, the Potency result in [12], in assay [13], in assay [14], in [15] and in assay [18] was “inactive” in each case.
`CCOC(/C=C(\C)CCC=C(C)C)OCC`: the Potency result in assay [1], in assay [2], in assay [3], in assay [4], in assay [5] and in assay [6] was “inactive” each time. The Potency result in [7], in assay [19], in assay [8], in assay [9], in assay [10] and in [11] was “inactive” each time. Besides, the Potency entry in assay [12], in [13], in [14], in assay [15], in assay [16] and in [17] was “inactive” each time. Further, in [18], the Potency result was “inactive”.
For the molecule `Cc1ccccc1N=O`, the Potency entry in [1], in [2], in assay [3], in assay [4], in [5] and in [6] was “inactive” each time. The Potency result in assay [7], in assay [19], in assay [9], in [10], in assay [11] and in assay [12] was “inactive” in each case. Also, the Potency result in assay [13], in [14], in [15], in [17] and in assay [18] was “inactive” each time.
With `C/C=C(\C)C(=O)OC/C=C(\C)CCC=C(C)C`, the Potency entry in assay [1], in assay [2], in assay [3], in assay [4], in assay [5] and in assay [6] was “inactive” each time. Further, the Potency result in assay [7], in assay [19], in assay [8], in assay [10], in assay [20] and in [12] was “inactive” in each case. In addition, the Potency entry in [13], in [14], in [15], in [16] and in assay [17] was “inactive” throughout.
